# Bioassay records from PubChem.
# The list is not random: actives were taken first. Their share in the collection is about 18%.
# TDP1 block: TDP1 (human) enzyme inhibition; recombinant TDP1, AlphaScreen DNA substrate cleavage; Potency, µM (titrated, usually from 130 µM), without a hit: top-dose activity change, negative = inhibition, actives largely listed as inhibitors; 350,000 compounds, 0.28% hits; AID 485290; also: potency is read from the fitted curve at half-maximal effect; nearly all actives have a fitted effect of over 40% in size
# Target sequence (Q9NUW8 whole entry, looked up): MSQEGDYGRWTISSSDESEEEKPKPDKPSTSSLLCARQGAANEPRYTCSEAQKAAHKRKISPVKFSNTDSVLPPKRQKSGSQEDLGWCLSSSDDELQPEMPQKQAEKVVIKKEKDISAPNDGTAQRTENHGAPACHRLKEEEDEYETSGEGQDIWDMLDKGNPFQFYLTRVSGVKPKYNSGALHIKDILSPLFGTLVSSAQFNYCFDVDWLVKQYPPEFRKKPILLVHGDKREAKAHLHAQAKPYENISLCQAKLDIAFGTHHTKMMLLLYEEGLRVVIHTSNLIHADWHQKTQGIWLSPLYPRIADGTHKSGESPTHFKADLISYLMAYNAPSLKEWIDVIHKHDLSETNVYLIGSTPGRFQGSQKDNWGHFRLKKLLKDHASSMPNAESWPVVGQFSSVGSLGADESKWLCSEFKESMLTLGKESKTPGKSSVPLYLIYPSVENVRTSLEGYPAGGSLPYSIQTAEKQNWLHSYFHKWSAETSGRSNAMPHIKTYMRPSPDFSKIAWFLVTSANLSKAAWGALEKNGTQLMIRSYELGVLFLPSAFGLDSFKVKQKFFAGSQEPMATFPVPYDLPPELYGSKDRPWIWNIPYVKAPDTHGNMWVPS
#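 Here, a 5' biotin and 3' phosphotyrosine-FITC DNA oligonucleotide reports Tdp1 activity: intact substrate bridges AlphaScreen beads, while cleavage leaves a 3' phosphate and drops signal. All incubations at room temperature.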
# IL1B secr inh: blocks inflammasome-driven IL-1 beta release; 360,000 compounds, 4.7% hits; THP-1 LPS/ATP IL-1B secretion, AlphaLISA, 16 h; hits give low values; AID 743279; activity change, % at 57.5 µM; in the data active = activity change below about -50%; inconclusive = mostly about -30% to -49%
#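 THP-1 cells pretreated 1 hr with compounds (up to 57.5 uM final), then stimulated with LPS (250 ng/mL final) plus ATP (1.25 mM final); secreted IL-1B measured by AlphaLISA after 16 hr, decreased signal indicating inhibition.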
# CtBP-E1A blk: inhibitors of CtBP/E1A interaction; AlphaScreen GST-E1A/His-CtBP binding, 1536-well; hits give low values; activity change, % (concentration not given with the values); 340,000 compounds, 0.49% hits; in the data active = activity change below about -65%; inconclusive = mostly about -30% to -63%
#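 Homogeneous bead-based format: GST-tagged E1A captured on glutathione donor beads, His-tagged CtBP on nickel acceptor beads; compounds precede bead addition by 2 h at 37 °C.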
# DT40 TDP1 CPT: growth inhibition of DT40 Tdp1-/-;hTDP1 cells with camptothecin (screen for TDP1 inhibitors). chicken DT40 Tdp1-/-;hTDP1 cells + 20 nM CPT, ATP luminescence, 48 h. Potency, µM (series often up to 46.2 µM), without a hit: at the top dose activity change, negative = growth inhibition, actives largely listed as inhibitors. 420,000 compounds, 12% hits. AID 686979; also: potency is read from the fitted curve at half-maximal effect; nearly all actives have a fitted effect of over 55% in size
#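 Cell growth measured by CellTiter-Glo luminescence after a minimum 48 h, 37 C compound exposure with 20 nM CPT in Tdp1-knockout DT40 cells stably expressing hTDP1, seeded 400/well; qHTS titration format.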
# DT40 TDP1 no CPT: qHTS for Inhibitors of human tyrosyl-DNA phosphodiesterase 1 (TDP1): qHTS in cells in absence of CPT | Potency, µM (doses to about 46.2 µM), for inactives: at the top dose activity change, negative = growth inhibition, usual class: inhibitors | 420,000 compounds, 15% hits | AID 686978, 2013 | DT40 Tdp1-/- hTDP1 cells, no CPT, ATP luminescence, 48 h; also: potency is read from the fitted curve at half-maximal effect; nearly all actives have a fitted effect of over 55% in size
#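 No-CPT arm: Tdp1-/-;hTDP1 DT40 cells (400/well) plus compounds, incubated ≥48 hr at 37 °C. Readout CellTiter-Glo luminescence.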
# Six1-Eya2 inh: inhibitors of human Six1/Eya2 interaction. AlphaScreen GST-Six1/His-Eya2 binding, biochemical; hits give low values. activity change, % (test concentration not listed). 360,000 compounds, 0.56% hits. Q15475+O00167; in the data active = activity change below about -65%; inconclusive = mostly about -30% to -63%
#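 Compounds are tested against tagged Six1 and Eya2 proteins bridged by glutathione donor and nickel acceptor beads; after a one-hour incubation at 37 °C without light, AlphaScreen emission is recorded.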
# * hit, by the source's call; ? = inconclusive; · = no result given; [ ] = remark or other dose. Unless noted, calls follow the shape of the dose curve; as a rule, active = well fitted curve in the direction sought with a large enough effect; inconclusive = small, poorly fitted or top-dose-only effect, or another doubt; inactive = no such curve, though single readings can be large; an effect the other way counts as inactive or inconclusive. % is scaled to controls: 0 for no effect and ±100 for the full control effect.
SMILES,TDP1 block,IL1B secr inh,CtBP-E1A blk,DT40 TDP1 CPT,DT40 TDP1 no CPT,Six1-Eya2 inh
Cc1oc(-c2cccc(Cl)c2)nc1CN1CCCC(C(=O)NC(C)c2ccc3c(c2)OCCO3)C1 (stereo not drawn),4%,?,-9,21µM*,12µM*,-22
COc1ccc(-c2cc(C(=O)Nc3cc(OC)c(OC)c(OC)c3)[nH]n2)c(C)c1,·,-23,-12,23µM*,12µM*,-2
O=C(NCCc1cccs1)c1ccc(Cn2c(SCc3ccc(F)cc3)nc3cccnc32)cc1,7%,·,·,?,21µM*,·
COc1ccccc1-c1cc(-c2ccc(O)cc2)nc(N)c1C#N,·,-7,-14,?,?,-1
C=CCOc1nc2c(c(=O)n(Cc3ccc(Cl)c(Cl)c3)c(=O)n2C)n1C,·,15,2,16µM*,23µM*,0
O=C(c1ccc([N+](=O)[O-])o1)N1CCc2ccccc2C1,2%,-28,9,21µM*,15µM*,1
CCC(C)C(=O)Nc1nc2ccc(OC)cc2s1 (stereo not drawn),-3%,-3,6,?,16µM*,4
CC(=O)N1CCN(c2ncnc3sc(-c4ccccc4)cc23)CC1,3%,-8,-1,?,?,-18
COc1ccc2[nH]c(=O)c(CN(Cc3cccs3)C(=S)NCC3CCCO3)cc2c1 (stereo not drawn),·,-4,·,23µM*,23µM*,-4
CC1(C)NC(=O)N(CC(O)COc2ccc(-c3ccccc3)cc2)C1=O (stereo not drawn),6%,3,3,-20%,-26%,3
Nn1c(SCc2ccc(F)cc2)nnc1-c1cccnc1,-5%,21,13,35%,0%,6
Cc1ccc(NC(=O)C2(C)CCN2C(=O)Cc2ccc(C(C)C)cc2)cc1 (stereo not drawn),·,32,1,?,23µM*,0
CCOc1ncccc1C(=O)N1CCN(c2ccc(C(F)(F)F)cn2)CC1,-4%,28,-7,?,10µM*,12
Clc1ccc(-c2csc(Nc3cccnc3)n2)cc1,·,-80*,2,-3%,-22%,-5
COc1ccc(NC(C)=O)cc1C,5%,-3,9,0%,0%,9
CCCS(=O)(=O)NC(=O)C1(C)CCCN(C(=O)c2nc3ccccc3s2)C1 (stereo not drawn),·,0,2,5%,-11%,1
O=C(c1cccc(F)c1)N1CCC2(CC1)CN(c1ccc(-c3ccccc3)cc1)C2,·,·,·,?,15µM*,·
CCC(=O)Nc1nnc(-c2ccc(OC)cc2)o1,7%,2,-9,-15%,-17%,-20
CCOC(=O)C1=C(CC)Nc2ccccc2N=C1NC(=O)Nc1ccc(Cl)c(Cl)c1,1%,-74*,-1,2.9µM*,2.6µM*,0
CSc1nc(N)nc(SCC(=O)C23CC4CC(CC(C4)C2)C3)c1C#N,3%[56.1 µM],-21,8,?,18µM*,-8
Cc1cccc(N2C(S)=C(C#N)C(=O)NC2c2cccs2)c1 (stereo not drawn),-5%,-6,-2,15µM*,13µM*,3
CCc1nnc(NC(=O)CSc2nnc(-c3ccncc3)n2C)s1,0%,0,0,-7%,-13%,2
O=C1CSC(=S)N1c1cccnc1,5%,3,3,?,?,3
CCC1=NN(C(=O)c2ccc(C)cc2)C(O)(c2ccc(Br)cc2)C1 (stereo not drawn),0%,-9,-3,?,?,-5
Clc1ccc(-c2noc3ncnc(NCCCN4CCN(c5ccccc5)CC4)c23)cc1,2%,·,·,?,?,·
SMILES,TDP1 block,IL1B secr inh,CtBP-E1A blk,DT40 TDP1 CPT,DT40 TDP1 no CPT,Six1-Eya2 inh
O=C(N=Nc1c(O)n(Cc2ccccc2)c2ccccc12)c1ccncc1,6%,76,6,?,?,0
COC(=O)C1=CN(c2cccc(OCc3ccccc3)c2)C(N)=C(C#N)C1c1cccc(OC)c1OC (stereo not drawn),·,-4,3,15µM*,15µM*,-9
CC(=NC1CC1)c1c(-c2ccccc2)[nH]n(-c2nc3ccccc3s2)c1=O,5%,·,1,?,22µM*,-1
CCOC(=O)C1=C(C)N=C2c3ccccc3C(=O)C2C1c1ccc(C)cc1 (stereo not drawn),3%,10,-13,?,?,-7
CN(C)c1ccc(/C=C/c2c(Cl)cnc3ccccc23)cc1,·,·,·,11µM*,11µM*,·
Cc1cscc1-c1cc2nc(NCCCN(C)C)n(C)c(=O)c2s1,·,?,-25,16µM*,?,2
O=[N+]([O-])c1cc(S(=O)(=O)N2CCCC2)ccc1NCCc1ccccc1,3%,28,16,?,?,-1
COc1cc(/C=C/C(=O)Nc2ccc3[nH]c(=O)[nH]c3c2)cc(OC)c1OC,1%,-72*,-5,3%,2%,-5
COc1ccc(C2C(C(N)=O)=C(C)Nc3nc(-c4cccc(Cl)c4)nn32)cc1OC (stereo not drawn),3%,?,-1,-18%,?,1
Cc1ccc(-n2c(SCC(=O)N/N=C/c3ccc(C)s3)nnc2-c2ccccc2)cc1,5%,-57*,0,?,?,8
CCn1c(=O)c(C(=O)CN2CCN(Cc3ccc4c(c3)OCO4)CC2)c(N)n(Cc2ccccc2)c1=O,0%,?,1,?,?,32
COc1ccc(C(C)(C)C)cc1NC(=O)COC(=O)C(C)C,-9%,35,7,0%,1%,9
CCOc1ccc2nc(NC(=O)c3nc(SCc4ccccc4C)ncc3Cl)sc2c1,7%,·,·,13µM*,2.9µM*,·
ClC(/C=N/n1cnnc1)=C/c1ccccc1,2%,-94*,0,15µM*,1.8µM*,-9
Cc1ccccc1CN1CCC(Oc2ccc(C(=O)NCc3ccccn3)cc2)CC1,2%,42,1,?,?,-3
CCNC(=S)NNC(=O)c1csc(C(C)C)c1,3%,-5,-5,-1%,-16%,2
Cc1ccc(S(=O)(=O)N2CCC(C(=O)Nc3ccccc3N3CCCCC3)CC2)cc1C,5%,16,-1,18µM*,?,-5
CN1CCN(C(c2ccc(C(F)(F)F)cc2)c2cc(Cl)c3cccnc3c2O)CC1 (stereo not drawn),8%,·,·,·,·,·
CCOC(=O)c1cc2c(=O)c3cc(C)ccc3oc2nc1C,·,-2,-3,?,15µM*,11
Cc1c(C(=O)NC2CCCc3ccccc32)oc2ccc(S(=O)(=O)N3CCCC3)cc12 (stereo not drawn),3%,36,1,8.2µM*,?,0
O=C1CN(C(=O)c2ccccc2)C(c2ccccc2)c2cc(Cl)ccc2N1 (stereo not drawn),·,5,-22,5%,?,-3
